Laboratory results from PubChem BioAssay (Tox21).
Results filed as inconclusive are left out. Entries that show only a call come without a potency. A number with no mark means an inactive call. Calls of active or inactive are those of the source. Calls come from the whole dose curve; as a rule, active = well fitted curve in the direction sought with a large enough effect in the repeat runs; inconclusive = weak or mixed curves; inactive = no such curve, though single readings can be large; an effect the other way counts as inactive or inconclusive.

System: not listed separately
Assay: qHTS assay to identify small molecule antagonists of the androgen receptor (AR) signaling pathway using the MDA cell line in the presence of 0.5 nM R1881 - cell viability counter screen (AID 1259242); note: nearly all actives have a fitted effect of over 45% in size
Details: MDA-kb2 viability, CellTiter-Fluor protease fluorescence, 16 h; series mostly up to 92.4 µM
Summary of the method: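 Concentration-response screen of compounds for toxicity in MDA-kb2 reporter cells: 16 hr at 37C with 0.5 nM R1881, endpoint live-cell protease fluorescence measured in the reporter wells.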
Potency is the fitted concentration of half-maximal effect.

Compound	viability change, negative = cytotoxic	Potency
CCCCCCCCCCCCCCCCCO	-1.99% [at 19 µM]	
OCCCCl		inactive
NC(=O)c1ccccc1N		inactive
COc1cc(C(C)C)c2c(c1)S(=O)(=O)N(COc1cc(=O)n3cccc(OCCN4CCCCC4)c3n1)C2=O	-2.69% [at 19 µM]	
CCCCCCS		inactive
COc1ccccc1C=O		inactive
CCN=C1C=CC(=C(c2ccc(N(CC)CC)cc2)c2ccc(N(CC)CC)cc2)c2ccccc21		2710 nM (active)
c1ccc2c(c1)CCC2		inactive
Cc1cccc(C)n1		inactive
CCOCOCC		inactive
C/C=C/CO		inactive
O=CC1CC1		inactive
CCCCCCCOC(=O)c1ccccc1C(=O)OCCCCCCC		inactive
CC1CCCCC1		inactive
CCCSS/C(CCO)=C(\C)N(C=O)Cc1cnc(C)nc1N		inactive
CCCCN(C)C		inactive
CC(=O)OC1CCCCC1		inactive
CCO[Si](C)(C)OCC		inactive

Compound	viability change, negative = cytotoxic	Potency
CCCC(C)CCC(C)=O (stereo not given)		inactive
CCC(C)c1ccccc1 (stereo not given)		inactive
c1cc[nH]c1		inactive
COc1ccc(-n2nc(CCC(=O)N(C)O)cc2-c2ccc(Cl)cc2)cc1		inactive
CCOB(OCC)OCC		inactive
Cc1cccc(N(C)C)c1		inactive
C=CC(C)(CCC=C(C)C)OC(=O)/C=C/c1ccccc1 (stereo not given)		inactive
CO[Si](CCC1CCC2OC2C1)(OC)OC (stereo not given)		inactive
CCCCCCCC(=O)OCC		inactive
Oc1ccc(-c2ccccc2)c(Cl)c1		inactive
O=Cc1ccc(F)cc1		inactive
NC(=O)C(=O)N/N=C/c1ccc([N+](=O)[O-])o1		inactive
COc1nccnc1CC(C)C		inactive
C=CC/C=C/C/C=C/C/C=C/C		inactive
O=c1cccc[nH]1		inactive
CCOC(OCC)C(=O)c1ccccc1		inactive
O=S(=O)(O)c1cc(S(=O)(=O)O)c2ccc3c(S(=O)(=O)O)cc(S(=O)(=O)O)c4ccc1c2c43	-1.34% [at 19 µM]	

Molecular target: Androgen receptor (Homo sapiens) (UniProt P10275)
Assay: qHTS assay to identify small molecule antagonists of the androgen receptor (AR) signaling pathway using the MDA cell line in the presence of 0.5 nM R1881 (AID 1259243); note: nearly all actives have a fitted effect of over 50% in size
Details: MDA-kb2 MMTV-luciferase, R1881 0.5 nM, 16 h; series mostly up to 92.4 µM
Summary of the method: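 With R1881 held at 0.5 nM (final), compound effects on MMTV-luciferase expression in MDA-kb2 cells were scored by luminescence after a 16 hr, 37C incubation.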

Chain of Androgen receptor (Homo sapiens) (P10275 whole entry, looked up): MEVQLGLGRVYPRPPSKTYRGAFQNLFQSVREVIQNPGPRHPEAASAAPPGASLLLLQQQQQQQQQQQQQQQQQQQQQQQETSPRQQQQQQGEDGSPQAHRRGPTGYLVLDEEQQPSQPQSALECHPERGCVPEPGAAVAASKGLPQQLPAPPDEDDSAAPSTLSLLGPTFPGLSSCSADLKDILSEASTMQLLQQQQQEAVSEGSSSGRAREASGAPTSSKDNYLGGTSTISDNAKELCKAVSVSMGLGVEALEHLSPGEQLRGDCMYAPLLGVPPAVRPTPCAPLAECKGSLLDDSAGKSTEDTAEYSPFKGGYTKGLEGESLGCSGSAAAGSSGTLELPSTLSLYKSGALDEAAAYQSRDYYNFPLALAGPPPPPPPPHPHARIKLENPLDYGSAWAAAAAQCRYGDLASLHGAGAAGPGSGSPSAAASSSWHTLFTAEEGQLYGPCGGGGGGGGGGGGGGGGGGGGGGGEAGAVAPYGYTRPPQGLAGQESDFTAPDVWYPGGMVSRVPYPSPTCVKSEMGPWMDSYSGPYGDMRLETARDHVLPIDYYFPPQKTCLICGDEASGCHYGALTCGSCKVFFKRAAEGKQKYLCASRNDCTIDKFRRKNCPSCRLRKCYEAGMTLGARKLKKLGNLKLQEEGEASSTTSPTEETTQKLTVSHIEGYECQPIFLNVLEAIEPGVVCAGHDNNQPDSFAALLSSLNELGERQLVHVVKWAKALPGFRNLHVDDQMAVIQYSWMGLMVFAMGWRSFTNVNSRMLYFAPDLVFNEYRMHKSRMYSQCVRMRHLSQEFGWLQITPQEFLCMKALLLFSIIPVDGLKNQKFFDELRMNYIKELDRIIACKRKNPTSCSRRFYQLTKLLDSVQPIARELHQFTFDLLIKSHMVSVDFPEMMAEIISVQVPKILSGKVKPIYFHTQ

Compound	activity, negative = inhibition	Potency
CCCCCCCCCCCCCCCCCO	-1.74% [at 19 µM]	
OCCCCl		inactive
NC(=O)c1ccccc1N		inactive
COc1cc(C(C)C)c2c(c1)S(=O)(=O)N(COc1cc(=O)n3cccc(OCCN4CCCCC4)c3n1)C2=O	-16.6% [at 19 µM]	
CCCCCCS		inactive
COc1ccccc1C=O		inactive
CCN=C1C=CC(=C(c2ccc(N(CC)CC)cc2)c2ccc(N(CC)CC)cc2)c2ccccc21		608 nM (active)
c1ccc2c(c1)CCC2		inactive
Cc1cccc(C)n1		inactive
CCOCOCC		inactive
C/C=C/CO		inactive
O=CC1CC1		inactive
CCCCCCCOC(=O)c1ccccc1C(=O)OCCCCCCC		inactive
CC1CCCCC1		inactive
CCCSS/C(CCO)=C(\C)N(C=O)Cc1cnc(C)nc1N		inactive
CCCCN(C)C		inactive
CC(=O)OC1CCCCC1		inactive
CCO[Si](C)(C)OCC		inactive

Compound	activity, negative = inhibition	Potency
CCCC(C)CCC(C)=O (stereo not given)		inactive
CCC(C)c1ccccc1 (stereo not given)		inactive
c1cc[nH]c1		inactive
COc1ccc(-n2nc(CCC(=O)N(C)O)cc2-c2ccc(Cl)cc2)cc1		inactive
CCOB(OCC)OCC		inactive
Cc1cccc(N(C)C)c1		inactive
C=CC(C)(CCC=C(C)C)OC(=O)/C=C/c1ccccc1 (stereo not given)		inactive
CO[Si](CCC1CCC2OC2C1)(OC)OC (stereo not given)		inactive
CCCCCCCC(=O)OCC		inactive
Oc1ccc(-c2ccccc2)c(Cl)c1		1930 nM (active)
O=Cc1ccc(F)cc1		inactive
NC(=O)C(=O)N/N=C/c1ccc([N+](=O)[O-])o1		inactive
COc1nccnc1CC(C)C		inactive
C=CC/C=C/C/C=C/C/C=C/C		inactive
O=c1cccc[nH]1		inactive
CCOC(OCC)C(=O)c1ccccc1		inactive
O=S(=O)(O)c1cc(S(=O)(=O)O)c2ccc3c(S(=O)(=O)O)cc(S(=O)(=O)O)c4ccc1c2c43	1.23% [at 19 µM]	
